According to PubChem BioAssay (NCI):
Values joined by “and” are separate entries in the source; they are usually repeats but may differ in a detail not shown here. Identical values can stand only once. This is part of a sample that, as a whole, favours compounds with a hit. Of some 83,000 tested, about 20% had one in any assay.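 The endpoint reported here, percent growth, reads 100 for growth as untreated, 0 for no net growth and -100 for all cells dead.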 Where a SMILES comes first, the peptide text is derived from it.

Assays:
Test in all cases: NCI-60 one-dose screen, 48 h (100 = growth as untreated, 0 = no growth, -100 = all killed); active = growth percent below 10; inactive = the rest
NCI-H226 lung = details: 10 µM unless noted
NCI-H322M lung = details: 10 µM unless noted
HOP-62 NSCLC = details: 10 µM unless noted
HOP-92 NSCLC = details: 10 µM
NCI-H522 lung = details: 10 µM
786-0 renal = details: 10 µM unless noted
A549/ATCC NSCLC = details: 10 µM unless noted
COLO 205 colon = details: 10 µM unless noted
NCI-H460 lung = details: 10 µM unless noted

Measured: growth

Cc1cc(-c2ccc(N=Nc3ccc4c(S(=O)(=O)O)cc(S(=O)(=O)O)c(N)c4c3O)c(C)c2)ccc1N=Nc1ccc2c(S(=O)(=O)O)cc(S(=O)(=O)O)c(N)c2c1O
inactive: NCI-H226 lung 89.2% | NCI-H322M lung 119% | HOP-62 NSCLC 95.7% | HOP-92 NSCLC 67.1% | NCI-H522 lung 85.6% | 786-0 renal 101%

O=C(CO)C(O)C(O)C(O)C(O)CO (centres undefined)
inactive: NCI-H226 lung 96.2% and 101% | NCI-H322M lung 107% and 105% | HOP-62 NSCLC 105% | HOP-92 NSCLC 116% and 105% | NCI-H522 lung 102% and 108% | 786-0 renal 105%

NC(Cc1ccccc1)C(=O)NC(Cc1ccccc1)C(=O)O (stereo not drawn) (H-Phe-Phe-OH; configuration not given here)
inactive: NCI-H226 lung 95.6% and 93% | NCI-H322M lung 94.6% and 100% | HOP-62 NSCLC 91.1% and 100% | HOP-92 NSCLC 97.6% | NCI-H522 lung 87.3% and 99.4% | A549/ATCC NSCLC 90.2% and 101% | 786-0 renal 111% and 104% | COLO 205 colon 107% and 110%

COc1ccc(Nc2ccc3ccccc3c2)cc1
inactive: NCI-H226 lung 81% | HOP-62 NSCLC 67.9% | NCI-H460 lung 94.1% | 786-0 renal 84.3%

Cc1ccc(=O)[nH]n1
inactive: NCI-H226 lung 102% and 100% | NCI-H322M lung 104% and 103% | HOP-62 NSCLC 110% and 91.9% | NCI-H460 lung 105% and 107% | HOP-92 NSCLC 85.1% | NCI-H522 lung 108% and 96.2% | 786-0 renal 111% | COLO 205 colon 111% and 115%

CC1CCC2(OC1)OC1CC3C4CC=C5CC(O)CCC5(C)C4CCC3(C)C1C2C (centres undefined)
inactive: NCI-H226 lung 92.2% | NCI-H322M lung 113% | HOP-62 NSCLC 66.6% | NCI-H460 lung 103% | HOP-92 NSCLC 26.6% | NCI-H522 lung 103% | COLO 205 colon 111%

CC(C)(O)C(=O)O
inactive: NCI-H226 lung 102% | NCI-H322M lung 98.6% | HOP-62 NSCLC 99.9% | HOP-92 NSCLC 91.7% | NCI-H522 lung 103% | 786-0 renal 95.4%

O=C(O)CCCl
inactive: NCI-H226 lung 95.6% | NCI-H322M lung 102% | HOP-62 NSCLC 105% | HOP-92 NSCLC 78.4% | NCI-H522 lung 112% | A549/ATCC NSCLC 104% | 786-0 renal 120%

CCCCNc1ccc(Nc2ccccc2)cc1
inactive: NCI-H226 lung 73.3% | NCI-H322M lung 98.3% | HOP-62 NSCLC 106% | HOP-92 NSCLC 63.7% | NCI-H522 lung 31.2% | 786-0 renal 92.9%

O=C1OC(c2ccccc2)=N/C1=C\c1ccccc1
inactive: NCI-H226 lung 90.9% | NCI-H322M lung 96.2% | HOP-62 NSCLC 99.6% | HOP-92 NSCLC 88.7% | NCI-H522 lung 108% | 786-0 renal 95.9% | COLO 205 colon 113%

CC(C)C(C)(C)c1ccc(O)cc1
inactive: NCI-H226 lung 99.3% | NCI-H322M lung 102% | HOP-62 NSCLC 104% | NCI-H522 lung 99.7% | A549/ATCC NSCLC 102%

O=C(/C=C/c1ccccc1)c1ccccc1
inactive: NCI-H226 lung 126% | NCI-H322M lung 115% | HOP-62 NSCLC 94.9% | NCI-H460 lung 93.1% | NCI-H522 lung 84.8% | A549/ATCC NSCLC 96.3% | 786-0 renal 86.9% | COLO 205 colon 114%

O=[N+]([O-])c1cccc(SSc2cccc([N+](=O)[O-])c2)c1
inactive: NCI-H226 lung 106% | NCI-H322M lung 116% | HOP-62 NSCLC 89.8% | NCI-H522 lung 96.8% | 786-0 renal 103%

NC(=O)NCCCC(N)C(=O)O (centres undefined)
inactive: NCI-H226 lung 98.2% | NCI-H322M lung 88.6% | HOP-62 NSCLC 98.4% | NCI-H460 lung 108% | 786-0 renal 101% | COLO 205 colon 106%
